In PubChem BioAssay one finds composite z-score and z-score data, which are given here for five compounds.

Experiment [1] deals with PRMT1 (protein arginine N-methyltransferase 1). The experiment in a line: small molecules binding arginine methyltransferase PRMT1 – biochemical, small-molecule microarray, 635 nm fluorescence, primary screen (AID 1088).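 Also: binding of Prmt1 protein to compounds spotted on small-molecule microarray slides.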 The conditions noted are these: higher = more signal.
Experiment [2] in a line: growth effects on S. cerevisiae YJM789 – YJM789 clinical isolate, OD600, 24 h, basal, primary screen (AID 1089).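 Also: growth of clinical yeast isolate S. cerevisiae YJM 789 seeded 1000 cells per well; test concentration not given here.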 The settings on record: higher = more signal, called active from +8 up or from −8 down.
Experiment [3] is described as follows: S. pombe growth modifiers, basal conditions – strain 972, OD600, 24 h, no modulator, primary screen (AID 1090).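 Also: basal condition with compound alone and no growth modifier present; test concentration not given here.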 The conditions noted are these: S. pombe 972 growth, higher = more signal, called active from +8 up or from −8 down.
Experiment [4] can be described thus: budding yeast growth modifiers under rapamycin – strain BY4716, OD600, 96 h, primary screen (AID 1091). Also: test concentration not given here. The settings on record: S. cerevisiae BY4716 + rapamycin, higher = more signal, called active from +8 up or from −8 down.
In experiment [5] the target is Torsin-1A-interacting protein 2 (Homo sapiens) (UniProt Q8NFQ8). Kind of experiment: small molecules binding lysate-expressed LULL1 – cell lysate, human LULL1 lysate, 635/667 nm fluorescence, primary screen (AID 1092).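 Also: probe is lysate of COS7 cells overexpressing human LULL1; score merges per-feature 667 nm fluorescence with signal-to-noise.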 The conditions noted are these: small-molecule microarray, hLULL1 lysate binding, 635 nm fluorescence; higher = more signal.
Chain of Torsin-1A-interacting protein 2 (Homo sapiens) (Q8NFQ8 whole entry, looked up): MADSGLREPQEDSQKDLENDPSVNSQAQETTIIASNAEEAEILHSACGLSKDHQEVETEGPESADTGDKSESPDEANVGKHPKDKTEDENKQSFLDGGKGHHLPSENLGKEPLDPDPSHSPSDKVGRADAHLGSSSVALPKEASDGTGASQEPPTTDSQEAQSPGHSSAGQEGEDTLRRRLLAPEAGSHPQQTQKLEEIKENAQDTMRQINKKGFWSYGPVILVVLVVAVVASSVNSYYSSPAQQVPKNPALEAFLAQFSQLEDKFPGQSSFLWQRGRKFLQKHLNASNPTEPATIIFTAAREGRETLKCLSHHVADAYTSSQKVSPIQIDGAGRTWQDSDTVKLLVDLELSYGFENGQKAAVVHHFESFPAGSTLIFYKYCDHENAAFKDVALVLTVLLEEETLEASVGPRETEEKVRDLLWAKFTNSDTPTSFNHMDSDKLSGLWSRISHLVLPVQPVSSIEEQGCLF
Experiment [6] in a line: optical density change of DRC41 E. coli – strain DRC41, OD650, 24 h, E. coli filamentation project, primary screen (AID 1093).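 Also: MC1000 strain lacking acrAB efflux and sulA so SOS filamentation is blocked; test concentration not given here.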 The conditions noted are these: E. coli DRC41 growth, higher = more signal, called active from +8 up or from −8 down.
Experiment [7] in a line: probe aLefty2 binding to arrayed compounds – biochemical, biotinylated probe, 635/667 nm fluorescence, primary screen (AID 1094).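 Also: score merges spot fluorescence near 667 nm with spot signal-to-noise ratio.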 The settings on record: small-molecule microarray, higher = more signal.
Experiment [8] deals with Noggin (protein binding on small-molecule microarray). The experiment in a line: small molecules binding Noggin protein – biochemical, 635/667 nm fluorescence, primary screen (AID 1095).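 Also: score merges 667 nm feature fluorescence with signal to noise over triplicate slides.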 The settings on record: 635 nm fluorescence, higher = more signal.
Experiment [9] has as its target Neurogenic locus notch homolog protein 3 (Homo sapiens) (UniProt Q9UM47). The experiment in a line: small molecules binding NOTCH3 protein – biochemical, 635/667 nm fluorescence, primary screen (AID 1096). The conditions noted are these: small-molecule microarray, 635 nm fluorescence, higher = more signal.
Experiment [10] can be described thus: probe aEGFR binding to arrayed compounds – biochemical, biotinylated probe, 635/667 nm fluorescence, primary screen (AID 1097).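 Also: probe is a biotinylated anti-EGFR antibody binding compounds printed on slides; score combines fluorescence near 667 nm and signal to noise of each spot.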 The conditions noted are these: small-molecule microarray, higher = more signal.
The test system of experiment [11] is Plasmodium falciparum Sir2 (PF13_0152, Sir2A). The experiment in a line: Plasmodium falciparum Sir2A binding compounds – biochemical, small-molecule microarray, 635 nm fluorescence, primary screen (AID 1098).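 Also: score merges spot fluorescence intensity with its signal-to-noise ratio.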 The conditions noted are these: fluorescence 635 nm, higher = more signal.
Experiment [12] in a line: probe aDKK1 binding to arrayed compounds – biochemical, biotinylated probe, 635/667 nm fluorescence, primary screen (AID 1099).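 Also: score merges 667nm spot fluorescence with signal to noise across triplicate slides; reference of the scale not given here.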 The settings on record: small-molecule microarray, higher = more signal.
Experiment [13] can be described thus: probe aCHRDL2 binding to arrayed compounds – biochemical, biotinylated probe, 635/667 nm fluorescence, primary screen (AID 1100). The settings on record: small-molecule microarray, higher = more signal.
The nature of experiment [14]: change in splice reporter luminescence, either direction, cell-based, HEK293, spliceosome inhibition project, primary screen (AID 1101).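 Also: HEK293 cells carrying a splicing-competent luciferase reporter gene; test concentration not given here.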 The settings on record: HEK293 splicing luciferase reporter, 24 h, higher = more signal, called active from +8 up or from −8 down. On the technique in general: A reporter such as luciferase makes a cellular process visible.
In experiment [15] the target is Fibroblast growth factor 10 (Homo sapiens) (UniProt O15520). The experiment in a line: compounds binding fibroblast growth factor 10 – biochemical, small-molecule microarray, 635 nm fluorescence, primary screen (AID 1102). The conditions noted are these: FGF10 binding, fluorescence 635 nm, higher = more signal.
Chain of Fibroblast growth factor 10 (Homo sapiens) (O15520 whole entry, looked up): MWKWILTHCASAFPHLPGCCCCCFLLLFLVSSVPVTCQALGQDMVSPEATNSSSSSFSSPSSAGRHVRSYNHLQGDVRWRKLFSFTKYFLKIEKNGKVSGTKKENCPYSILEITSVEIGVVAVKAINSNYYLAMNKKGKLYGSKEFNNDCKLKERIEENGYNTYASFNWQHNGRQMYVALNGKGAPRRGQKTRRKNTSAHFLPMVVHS
For experiment [16], the system named is glycogen synthase kinase-3 (GSK3A per assay name; protocol says GSK3B). The experiment in a line: compounds binding glycogen synthase kinase-3 – biochemical, small-molecule microarray, 635 nm fluorescence, GSK3A, primary screen (AID 1103). Also: the record names both GSK3A and GSK3B. The settings on record: fluorescence 635 nm, higher = more signal.
Experiment [17] concerns the target Epidermal growth factor receptor (Homo sapiens) (UniProt P00533). The experiment in a line: compounds binding epidermal growth factor receptor – biochemical, small-molecule microarray, 635 nm fluorescence, primary screen (AID 1104).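 Also: score merges 667 nm emission intensity with spot signal to noise over triplicate slides.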 The conditions noted are these: EGFR binding, higher = more signal.
Experiment [18] concerns the target Follistatin-related protein 3 (Homo sapiens) (UniProt O95633). Kind of experiment: compounds binding follistatin-related protein 3 – biochemical, small-molecule microarray, 635 nm fluorescence, primary screen (AID 1105).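 Also: score merges emission near 667 nm and signal to noise per printed spot across three slides.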 The conditions noted are these: FSTL3 binding, higher = more signal.
Experiment [19] has as its target Dickkopf-related protein 1 (Homo sapiens) (UniProt O94907). The experiment in a line: small molecules binding DKK1 protein – biochemical, small-molecule microarray, 635 nm fluorescence scan, primary screen (AID 1106).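 Also: score merges emission near 667 nm with signal to noise over three replicate slides.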 The settings on record: higher = more signal.
Experiment [20] deals with Inhibin beta A chain (activin A). The experiment in a line: small molecules binding activin A – biochemical, small-molecule microarray, 635 nm fluorescence scan, primary screen (AID 1107).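 Also: mouse activin A protein probed at 4.33 µg/mL on printed slides; score merges bound-protein fluorescence near 667 nm with spot signal-to-noise.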 The conditions noted are these: INHBA, higher = more signal.

Active and inactive are the calls of the source.

Chain of Neurogenic locus notch homolog protein 3 (Homo sapiens) (Q9UM47 whole entry, looked up): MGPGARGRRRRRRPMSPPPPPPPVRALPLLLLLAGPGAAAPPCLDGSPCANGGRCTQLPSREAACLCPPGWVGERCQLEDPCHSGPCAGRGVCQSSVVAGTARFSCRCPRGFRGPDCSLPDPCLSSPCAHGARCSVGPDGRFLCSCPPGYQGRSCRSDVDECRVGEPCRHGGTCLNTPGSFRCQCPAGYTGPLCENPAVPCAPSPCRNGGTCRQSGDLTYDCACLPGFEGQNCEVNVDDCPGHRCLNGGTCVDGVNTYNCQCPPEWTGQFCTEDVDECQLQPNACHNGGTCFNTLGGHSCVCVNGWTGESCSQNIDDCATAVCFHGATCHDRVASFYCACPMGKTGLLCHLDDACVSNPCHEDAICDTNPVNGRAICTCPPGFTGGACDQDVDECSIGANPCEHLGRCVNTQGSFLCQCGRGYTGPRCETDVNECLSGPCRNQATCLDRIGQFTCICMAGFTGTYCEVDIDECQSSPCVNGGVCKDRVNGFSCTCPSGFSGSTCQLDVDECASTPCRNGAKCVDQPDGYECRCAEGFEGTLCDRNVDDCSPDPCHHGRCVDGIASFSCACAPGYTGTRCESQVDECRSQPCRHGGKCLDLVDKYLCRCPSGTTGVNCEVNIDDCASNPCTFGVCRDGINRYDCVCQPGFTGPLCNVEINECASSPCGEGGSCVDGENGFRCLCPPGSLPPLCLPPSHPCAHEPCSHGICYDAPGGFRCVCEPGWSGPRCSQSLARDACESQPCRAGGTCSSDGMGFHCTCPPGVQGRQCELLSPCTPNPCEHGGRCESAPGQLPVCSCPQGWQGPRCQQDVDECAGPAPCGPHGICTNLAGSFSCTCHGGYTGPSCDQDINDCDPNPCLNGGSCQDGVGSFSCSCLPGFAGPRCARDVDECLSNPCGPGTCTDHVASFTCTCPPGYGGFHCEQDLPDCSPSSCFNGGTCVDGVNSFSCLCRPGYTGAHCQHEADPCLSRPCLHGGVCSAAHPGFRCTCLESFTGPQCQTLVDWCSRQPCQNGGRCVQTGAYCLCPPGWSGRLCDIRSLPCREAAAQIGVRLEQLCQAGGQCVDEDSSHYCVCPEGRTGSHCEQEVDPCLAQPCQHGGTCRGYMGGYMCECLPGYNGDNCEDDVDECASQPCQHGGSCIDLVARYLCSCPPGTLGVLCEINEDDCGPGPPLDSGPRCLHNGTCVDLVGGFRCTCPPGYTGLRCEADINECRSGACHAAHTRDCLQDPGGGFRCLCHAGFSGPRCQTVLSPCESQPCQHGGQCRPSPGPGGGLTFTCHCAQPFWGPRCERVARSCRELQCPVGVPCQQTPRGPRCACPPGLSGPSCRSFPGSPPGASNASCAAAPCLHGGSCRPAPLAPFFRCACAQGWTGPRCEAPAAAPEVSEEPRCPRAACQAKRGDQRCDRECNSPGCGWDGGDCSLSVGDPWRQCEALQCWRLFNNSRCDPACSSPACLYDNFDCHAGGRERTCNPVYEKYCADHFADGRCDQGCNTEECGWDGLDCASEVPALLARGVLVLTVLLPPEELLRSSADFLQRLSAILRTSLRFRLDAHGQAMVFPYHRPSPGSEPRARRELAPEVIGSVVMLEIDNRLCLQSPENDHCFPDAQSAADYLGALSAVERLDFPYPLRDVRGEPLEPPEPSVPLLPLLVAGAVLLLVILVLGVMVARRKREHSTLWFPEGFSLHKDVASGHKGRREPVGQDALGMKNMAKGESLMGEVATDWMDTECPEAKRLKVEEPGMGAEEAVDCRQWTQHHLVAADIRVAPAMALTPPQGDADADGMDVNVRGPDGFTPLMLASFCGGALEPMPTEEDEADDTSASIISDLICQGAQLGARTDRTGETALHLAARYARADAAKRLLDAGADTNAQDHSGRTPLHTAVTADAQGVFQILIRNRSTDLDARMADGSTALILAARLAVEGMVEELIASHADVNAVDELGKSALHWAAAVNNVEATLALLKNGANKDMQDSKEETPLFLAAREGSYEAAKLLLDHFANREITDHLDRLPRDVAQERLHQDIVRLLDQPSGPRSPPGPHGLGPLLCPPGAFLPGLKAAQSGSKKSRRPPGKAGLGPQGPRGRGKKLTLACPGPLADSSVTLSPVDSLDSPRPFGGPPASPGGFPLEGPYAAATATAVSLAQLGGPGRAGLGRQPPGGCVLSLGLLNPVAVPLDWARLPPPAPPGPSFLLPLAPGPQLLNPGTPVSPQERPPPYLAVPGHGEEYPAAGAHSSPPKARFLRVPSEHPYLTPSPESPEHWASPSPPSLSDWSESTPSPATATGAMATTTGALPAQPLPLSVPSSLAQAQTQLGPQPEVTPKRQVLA
Chain of Follistatin-related protein 3 (Homo sapiens) (O95633 whole entry, looked up): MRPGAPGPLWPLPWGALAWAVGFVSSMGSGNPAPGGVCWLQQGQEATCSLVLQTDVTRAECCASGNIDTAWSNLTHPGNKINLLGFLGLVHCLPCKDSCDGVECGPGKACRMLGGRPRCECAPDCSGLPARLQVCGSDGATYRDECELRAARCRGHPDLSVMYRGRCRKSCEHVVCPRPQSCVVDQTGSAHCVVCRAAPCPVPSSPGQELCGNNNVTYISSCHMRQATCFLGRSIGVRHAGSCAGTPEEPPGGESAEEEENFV
Chain of Epidermal growth factor receptor (Homo sapiens) (P00533 whole entry, looked up): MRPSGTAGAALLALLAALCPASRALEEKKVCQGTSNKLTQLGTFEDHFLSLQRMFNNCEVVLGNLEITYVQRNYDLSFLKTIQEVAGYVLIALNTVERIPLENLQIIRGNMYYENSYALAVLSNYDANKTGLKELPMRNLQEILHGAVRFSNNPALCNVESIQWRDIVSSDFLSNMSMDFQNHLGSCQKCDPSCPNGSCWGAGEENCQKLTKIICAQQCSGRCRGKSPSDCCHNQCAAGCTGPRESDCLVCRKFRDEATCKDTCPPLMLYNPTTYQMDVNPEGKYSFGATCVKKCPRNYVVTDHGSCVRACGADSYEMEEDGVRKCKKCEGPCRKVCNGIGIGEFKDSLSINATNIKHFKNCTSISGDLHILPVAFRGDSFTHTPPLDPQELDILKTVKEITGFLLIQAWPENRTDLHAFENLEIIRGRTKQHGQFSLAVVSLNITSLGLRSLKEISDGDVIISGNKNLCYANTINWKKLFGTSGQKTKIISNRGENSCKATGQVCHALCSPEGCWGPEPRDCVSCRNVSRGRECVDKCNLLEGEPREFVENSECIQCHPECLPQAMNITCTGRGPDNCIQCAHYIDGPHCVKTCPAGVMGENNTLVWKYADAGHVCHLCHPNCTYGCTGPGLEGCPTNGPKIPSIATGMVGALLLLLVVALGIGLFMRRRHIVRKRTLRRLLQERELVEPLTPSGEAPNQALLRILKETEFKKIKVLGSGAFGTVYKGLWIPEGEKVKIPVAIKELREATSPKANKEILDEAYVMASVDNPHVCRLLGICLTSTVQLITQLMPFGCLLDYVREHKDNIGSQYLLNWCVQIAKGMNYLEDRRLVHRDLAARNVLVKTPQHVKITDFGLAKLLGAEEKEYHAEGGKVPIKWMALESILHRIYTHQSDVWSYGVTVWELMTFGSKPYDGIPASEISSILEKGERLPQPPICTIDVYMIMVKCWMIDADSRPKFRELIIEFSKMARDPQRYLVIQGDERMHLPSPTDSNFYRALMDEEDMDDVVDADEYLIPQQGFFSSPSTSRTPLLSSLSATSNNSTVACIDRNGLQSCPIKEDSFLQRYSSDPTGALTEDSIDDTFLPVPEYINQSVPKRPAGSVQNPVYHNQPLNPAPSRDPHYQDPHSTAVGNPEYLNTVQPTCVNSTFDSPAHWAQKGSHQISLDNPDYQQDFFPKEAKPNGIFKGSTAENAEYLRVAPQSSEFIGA
Chain of Dickkopf-related protein 1 (Homo sapiens) (O94907 whole entry, looked up): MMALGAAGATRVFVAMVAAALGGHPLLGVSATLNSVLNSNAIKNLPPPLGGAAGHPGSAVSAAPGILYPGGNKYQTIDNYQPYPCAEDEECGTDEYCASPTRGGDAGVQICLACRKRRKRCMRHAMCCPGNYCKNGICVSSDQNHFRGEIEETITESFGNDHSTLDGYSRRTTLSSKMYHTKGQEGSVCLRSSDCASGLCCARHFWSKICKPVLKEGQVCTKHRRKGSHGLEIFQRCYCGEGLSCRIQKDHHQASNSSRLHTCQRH

On to `COC(=O)NCC=Cc1nc(CCCO)co1`, for which the composite z-score in experiment [1] is -0.227; in [5], 0.39; in experiment [7], -0.0139; in experiment [8] it was 0.501; in experiment [9], 0.903; in experiment [10], 0.0678. Also, the composite z-score is 0.439 in [11]; -0.414 in experiment [12]; -0.576 in experiment [13]; 0.534 in experiment [15]; 0.926 in experiment [16]; 0.581 in experiment [17]. Also, the composite z-score in [18] was 0.887; in experiment [19], 0.617; in experiment [20], 0.163. Also, the z-score in [2] was 0.084 (inactive); in experiment [3] it was 0.211 (inactive); in experiment [4] it was 0.214 (inactive); in [6], 0.423 (inactive); in experiment [14] it was 0.566 (inactive).
Take `O=C1C2=CC[C@H]3C(=O)N(c4cccc(Oc5ccccc5)c4)C(=O)[C@H]3[C@H]2[C@H](O)[C@@H]2O[C@H]12`: the composite z-score in experiment [1] was 0.435; in experiment [5], -0.122; in [7], -0.139; in [8], 0.744; in [9], 0.92; in [10], -0.0219. In addition, the composite z-score is 0.237 in experiment [11]; -0.372 in [12]; -0.37 in [13]; 0.635 in experiment [15]; 0.393 in experiment [16]; 0.299 in experiment [17]. Moreover, the composite z-score was 0.666 in experiment [18], 0.655 in experiment [19] and -0.0639 in [20]. The z-score is 0.135 (inactive) in [2]; -0.974 (inactive) in experiment [3]; -0.147 (inactive) in [4]; -0.425 (inactive) in [6]; 14.7 (active) in [14].
Turning to `CO[C@@H]1COC(=O)[C@H](CCSC)NC(=O)CC=C[C@@H](C)COC(=O)CCC[C@H]1C`, the composite z-score in [1] was 1.55; in experiment [5], -0.86; in experiment [7], -0.0225; in experiment [8], 1.82; in experiment [9], 0.249; in experiment [10] it was 0.232. Moreover, the composite z-score in [11] was 0.919; in experiment [12], -0.374; in [13] it was -1.25; in experiment [15] it was 0.399; in [16] it was 1.26; in [17] it was 1.03. The composite z-score in experiment [18] is 1.03; in experiment [19] it was 2.36; in experiment [20], -1.51. Moreover, the z-score in experiment [2] is -1.16 (inactive); in experiment [3], 0.583 (inactive); in [4], -1.25 (inactive); in experiment [6], -0.0886 (inactive); in experiment [14] it was -0.433 (inactive).
For the compound `Cc1cc2c(nc1C)CCCCN2CC(C)ON=C1[C@H]2CCn3c(=O)n(-c4ccccc4)c(=O)n3[C@H]2[C@H](O)[C@@H]2O[C@H]12` (stereo not given in full), the composite z-score in experiment [1] was 0.208; in [5], 0.998; in experiment [7] it was 0.106; in experiment [8], 0.439; in [9], 0.258; in experiment [10], -0.0922. In addition, the composite z-score in [11] was 0.606; in experiment [12] it was 0.213; in experiment [13], -0.0869; in experiment [15] it was 1.11; in experiment [16] it was 0.331; in experiment [17] it was 0.302. The results for the composite z-score in experiment [18], in experiment [19] and in experiment [20] were 1.05, 0.7 and 1.3, respectively. The z-score is 0.678 (inactive) in experiment [2]; -0.167 (inactive) in experiment [3]; 0.103 (inactive) in [4]; 0.777 (inactive) in experiment [6]; 0.718 (inactive) in experiment [14].
For the compound `CC(C)CON=C1[C@H]2CCn3c(=O)n(Cc4cc5c(cc4Cl)OCO5)c(=O)n3[C@H]2[C@H](O)[C@@H]2O[C@H]12`, the composite z-score was -0.149 in experiment [1]; 0.299 in experiment [5]; -0.0936 in experiment [7]; 0.607 in experiment [8]; 0.573 in experiment [9]; -0.0139 in experiment [10]. For the same compound, the composite z-score is 0.241 in experiment [11]; -0.304 in experiment [12]; -0.641 in experiment [13]; 0.533 in experiment [15]; 0.589 in experiment [16]; 0.483 in experiment [17]. Further, the composite z-score in experiment [18] came to 0.554; in experiment [19], 0.484; in experiment [20] it was 0.233. Besides, the z-score in [2] is 0.534 (inactive); in experiment [3], -0.129 (inactive); in experiment [4], 0.296 (inactive); in experiment [6], 0.0007 (inactive); in experiment [14], -0.756 (inactive).
